Experimental data from PubChem BioAssay (NCI).
This is part of a sample that, as a whole, favours compounds with a hit. Of some 79,000 tested, about 15% had one in any assay. No stated cut-off is given here; in the data, active means growth inhibition above about 70%; inactive means the rest.

How the values were obtained:
[1] = NCI Yeast Anticancer Drug Screen. Data for the rad50 strain (AID 155);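 further: 0% = growth of vehicle-only cultures of the same strain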; conditions: S. cerevisiae rad50 strain growth inhibition; at 50.0 µM; stronger effect = higher value
Method in brief: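 Compounds were tested on a yeast strain with an engineered DNA damage repair alteration; the reported value is growth inhibition normalised to vehicle treatment.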

[2] = NCI Yeast Anticancer Drug Screen. Data for the mec2-1 strain (AID 157); conditions: S. cerevisiae mec2-1 strain, at 50.0 µM, stronger effect = higher value
Method in brief: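 Vehicle-treated cultures served as reference for growth inhibition of compound-exposed mec2-1 yeast.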

[3] = NCI Yeast Anticancer Drug Screen. Data for the sgs1 mgt1 strain (AID 161);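 further: 0% = growth of cultures given vehicle only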; conditions: S. cerevisiae sgs1 mgt1 strain, at 50.0 µM, stronger effect = higher value
Method in brief: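 Mutant yeast exposed to compound; growth scored against vehicle-only wells.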

[4] = NCI Yeast Anticancer Drug Screen. Data for the cln2 rad14 strain (AID 165);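 further: 0% = growth equal to vehicle treated cultures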; conditions: S. cerevisiae cln2 rad14 strain, at 50.0 µM, stronger effect = higher value
Method in brief: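 Each compound was tested on cln2 rad14 yeast. Inhibition of growth was calculated against vehicle-exposed controls.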

[5] = NCI Yeast Anticancer Drug Screen. Data for the bub3 strain (AID 167); conditions: S. cerevisiae bub3 mutant strain, at 50.0 µM, stronger effect = higher value
Method in brief: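 Growth of a checkpoint-deficient yeast mutant is measured after compound exposure. Values represent inhibition relative to vehicle.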

[6] = NCI Yeast Anticancer Drug Screen. Data for the mlh1 rad18 strain (AID 175); conditions: S. cerevisiae mlh1 rad18 strain growth inhibition; at 50.0 µM; stronger effect = higher value
Method in brief: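 Vehicle-treated cultures served as the reference for growth inhibition in a yeast strain carrying DNA damage repair alterations exposed to each compound.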

Measured: growth inhibition

O=[N+]([O-])c1cccc(OCC2CO2)c1 (stereo not given)
inactive: [1] 9% | [2] -23.8% | [3] -0.75% | [4] -13.2% | [5] -2.1% | [6] 34.5%

C=CCOC(=O)CCC(=O)OCC=C
inactive: [1] 3.45% | [2] 6.2% | [3] -4.65% | [4] -15.4% | [5] 5.8% | [6] -4.35%

COCCCNC1=C(C#N)C(=O)NC(c2cccs2)S1 (stereo not given)
inactive: [1] 2% | [2] 0.15% | [3] 3.45% | [4] 1.25% | [5] 5.3% | [6] -34.8%

COC1=c2\cccc\c2=c2/cccc/c2=c2\cccc\c2=N\1
inactive: [1] 17.4% | [2] 13.1% | [3] 11.4% | [4] 12.2% | [5] 13.4% | [6] 17.5%

NNC(=O)CC(=O)N(C(=O)/C=C/c1ccccc1)c1ccc(Cl)cc1
inactive: [1] -11.9% | [2] -16.9% | [3] 15.1% | [4] 24% | [5] -14.5% | [6] 19.4%

Cc1ccc(NC(=S)N/C=C(\c2ccccc2)S(=O)Cc2ccccc2)c(C)c1 (stereo not given)
inactive: [1] 8% | [2] -22.1% | [3] -8% | [4] 15.7% | [5] 14.1% | [6] 1.8%

CCOC(=O)c1cccc(C(=O)OCC)n1
inactive: [1] 4.75% | [2] -2.35% | [3] 11.8% | [4] -1.65% | [5] 18.7% | [6] -14.6%

Cn1c2ccccc2c2nc3ccccc3c(Cl)c21
inactive: [1] -43.5% | [2] -12.8% | [3] -49.9% | [4] -12.9% | [5] -39.9% | [6] -31.9%

CCOc1ccc(CC(=O)Nc2cc([N+](=O)[O-])ccc2NCCN(CC)CC)cc1
inactive: [1] -18.2% | [2] -10.4% | [3] -8.6% | [4] -53.8% | [5] 0.2% | [6] -3.85%

CC(C)=NOC(C)C(=O)O (stereo not given)
inactive: [1] -11.9% | [2] 18.2% | [3] -24.4% | [4] 10.2% | [5] -0.9% | [6] -3.15%

CN(C)C(=N)N
inactive: [1] -28.9% | [2] 6.3% | [3] -27.4% | [4] -21.6% | [5] -0.7% | [6] -18.4%

COC(=O)CCCCCNC(=O)NCCCCCC(=O)OC
inactive: [1] 4.6% | [2] -21% | [3] -1.2% | [4] 6.25% | [5] -11.4% | [6] 19.1%

COc1ccc(-c2c(C(=O)O)cc(O)c3cc(OC)c(OC)cc23)cc1OC
inactive: [1] 6.4% | [2] -2.9% | [3] 5% | [4] 26.4% | [5] 3.3% | [6] -0.75%

COC(=O)N/N=C/c1oc(-c2cccc([N+](=O)[O-])c2)c(-c2cccc([N+](=O)[O-])c2)c1[N+](=O)[O-]
inactive: [1] 19.4% | [2] 30.1% | [3] 16.5% | [4] 22.6% | [5] 21% | [6] 22.6%

CCOc1ccc(-c2oc(/C=N/NS(=O)(=O)c3ccc(C)cc3)c([N+](=O)[O-])c2-c2ccc(OCC)cc2)cc1
inactive: [1] 59.7% | [2] 37.5% | [3] 64% | [4] 62.2% | [5] 44.6% | [6] 58.5%

O=c1[nH]nnc2cc(Cl)ccc12
inactive: [1] 0% | [2] 6.15% | [3] -4.65% | [4] -12.2% | [5] 2% | [6] -1.3%

CNc1ccc(Cl)cc1S(=O)(=O)c1ccccc1[N+](=O)[O-]
inactive: [1] 3.2% | [2] 16.4% | [3] 24.8% | [4] 23.3% | [5] 5.65% | [6] -7.05%

COc1cccc(NC(=O)CC(=O)N/N=C/c2ccc(N(CCC#N)CCC#N)c(I)c2)c1
inactive: [1] 29.6% | [2] 8.95% | [3] 7.7% | [4] 9.55% | [5] -5.55% | [6] 28.7%

O=c1c2ccccc2[nH]c2c(O)c3c(=O)c4ccccc4[nH]c3cc12
inactive: [1] -8.6% | [2] -2.05% | [3] 3.9% | [4] -4.4% | [5] 3.15% | [6] 4.05%

CC(=O)Oc1ccc(OC(C)=O)c2c(OC(C)=O)ccc(OC(C)=O)c12
inactive: [1] 0.45% | [2] 2.15% | [3] 1.55% | [4] -10.3% | [5] 53.8% | [6] -6.8%
